Paper PMC13494018
Unmarked numbers belong to inactive results. The rule behind the calls is not given here.

Target: VTCN1, Q7Z7D3
Sequence (Q7Z7D3 whole entry): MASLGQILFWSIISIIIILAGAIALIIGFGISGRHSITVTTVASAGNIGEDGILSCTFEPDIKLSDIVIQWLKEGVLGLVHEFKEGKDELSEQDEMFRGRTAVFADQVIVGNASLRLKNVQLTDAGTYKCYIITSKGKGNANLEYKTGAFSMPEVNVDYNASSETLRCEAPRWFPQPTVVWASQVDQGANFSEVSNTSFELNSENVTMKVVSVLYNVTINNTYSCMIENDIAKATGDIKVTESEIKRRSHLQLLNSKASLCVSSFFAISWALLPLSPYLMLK

Binder | binding in a display sort
design_605_6ebdab39-eaab-4492-afcb-164e20c3b25e_178_dldesign_0_cycle1_af2pred (protein) MSEEIKKKAEEIVEEALKKAEAAPTVEEAQAILDEALDKAVSLGKTIEEKKYAADLVSKARKKLREVWKAR | not found
design_605_6ebdab39-eaab-4492-afcb-164e20c3b25e_501_dldesign_0_cycle1_af2pred (protein) AAAEEAAKKALKELKEEAKKLVEEAKKSNAEEAKKKRKEVVELGKEYAEKAAASPEVQKEIAKVVHEAQEELAEAAFEHSRKEKE | not found
design_605_6ebdab39-eaab-4492-afcb-164e20c3b25e_165_dldesign_0_cycle1_af2pred (protein) AAAAEAAAKEAAAKLAIAEARALIRAGRANPKFGVELALEGAKIAREAAKKNPAMKEELEKTAKEAEKEAKKLA | not found
design_605_6ebdab39-eaab-4492-afcb-164e20c3b25e_648_dldesign_0_cycle1_af2pred (protein) AEAEELKKKASQYLMEAFDTGSEEELKKAIEYAEKAAEAASEEEGKKILEEKEKMKKGFERFLKAYKEAQKKAEE | not found
design_605_6ebdab39-eaab-4492-afcb-164e20c3b25e_250_dldesign_0_cycle1_af2pred (protein) AAAAAAARLAAGLAAAAKFVEEATKKAREIAAKKTPEESAKAKAEVEEYEAMARDALAMGNAAGARSIARLALEKVS | not found
design_605_6ebdab39-eaab-4492-afcb-164e20c3b25e_689_dldesign_0_cycle1_af2pred (protein) GAAQEEADKALEKAGKILKEAEKLAKEAAKIGTEEEAKELEELIKKAKELLEKGKASTPEEKKKLAVEAAEYAHEARALAKHILASK | not found
design_605_6ebdab39-eaab-4492-afcb-164e20c3b25e_258_dldesign_0_cycle1_af2pred (protein) KAKELSKIVHEGFQAAKELELLAKKDPRMKPAAEEAEKLRKKAVEAAKAGDYEKAAEYAKKLKELAEKALKEYE | not found
design_605_6ebdab39-eaab-4492-afcb-164e20c3b25e_593_dldesign_0_cycle1_af2pred (protein) EVEAKASEVAARARQVIAEAEYLERRAKKEGDKEKEKKAKEAKELAEKALELIKKGGLEGVEKAEKLVEEAEKLLEE | not found
design_605_6ebdab39-eaab-4492-afcb-164e20c3b25e_758_dldesign_0_cycle1_af2pred (protein) SEYFKEAVDVASKIVRAYHALAAVFPETAAQLEADGDAKVDKVMAAAELAEKDPEKGKAELEKQKAEAEKIKAEADKAAAAAR | not found
design_605_6ebdab39-eaab-4492-afcb-164e20c3b25e_565_dldesign_0_cycle1_af2pred (protein) AVEKTIAELLKAASAAIIELFDDPEKGRAKLAEVLAKAEAAAKAASPKDAAKIQAALDEMKKRGEAAIKRVEEDEKIAK | not found
design_605_6ebdab39-eaab-4492-afcb-164e20c3b25e_445_dldesign_0_cycle1_af2pred (protein) AKEKALIDLQIAEQMAEAAKEGYAGTAAAKRAAKAAKRAIKLDPSLAEEAVKIMKELAKAAAKQDPEAGKVAAKELKEVEKEAKKVKE | not found
design_605_6ebdab39-eaab-4492-afcb-164e20c3b25e_437_dldesign_0_cycle1_af2pred (protein) MKEEAEEAKKRAEAIKKAAKEDPDKAAALIAKGFASPLAAAVKAAPPETRAEAAAQAAKVATRILENEARSYERTAN | not found
design_605_6ebdab39-eaab-4492-afcb-164e20c3b25e_390_dldesign_0_cycle1_af2pred (protein) KEEKVEEVKKKMEESSLAEAVFIGIEAVMEFTKDAPEYMRKIVKAGRKGGEEGDEEKAKKEMAEIVKKAAE | not found
design_605_6ebdab39-eaab-4492-afcb-164e20c3b25e_661_dldesign_0_cycle1_af2pred (protein) MEEFEKLVKEAEKLIKKALESKDKEERKKLVEEAKEVLKKAQKLGKELAAKSTPEEAKEIVEKMHELHEKLAEAKQKAS | not found
design_605_6ebdab39-eaab-4492-afcb-164e20c3b25e_737_dldesign_0_cycle1_af2pred (protein) MEELKEQIKEIKEKAEEILKNKETASLGILAESNAEDAEKLLKAGEADPSTKEKNVAEAKKFLKAAKEYAEKGLELMKKLK | not found
design_605_6ebdab39-eaab-4492-afcb-164e20c3b25e_558_dldesign_0_cycle1_af2pred (protein) EEEKKLVELLHEAQELAAEAEFYSKKDKEKSKEYIEKATKKIEEAAKLAGFEPIKAKNVEDLKEVLKEAIKKASERIKERKA | not found
design_605_6ebdab39-eaab-4492-afcb-164e20c3b25e_707_dldesign_0_cycle1_af2pred (protein) MKKQAIELAEEAKELMEKEGATPEAVALASSALRTAGFPRELAEEVREAYKKDKEEGEKKLKEAVKLVLERAKKK | not found
design_605_6ebdab39-eaab-4492-afcb-164e20c3b25e_729_dldesign_0_cycle1_af2pred (protein) SSSKETSEFNRELQKRARAAGEELEKKSKNPEAGKEAKKLLSNGLMESFDKSSKEEAKAALDKAIAEAKKHVEEAS | not found
design_605_6ebdab39-eaab-4492-afcb-164e20c3b25e_494_dldesign_0_cycle1_af2pred (protein) AEALEKGKAASAALDANIATGFATAEKTGDKAAAGAAAVAATAEAGAAIGPEAAEKGRRVMTSIFDGYVKA | not found
